In PubChem BioAssay (Tox21):
Values without a mark were called inactive. Records with an inconclusive call do not appear. Entries that show only a call come without a potency. Active and inactive are the calls of the source. Unless noted, the call rests on the fitted dose curve.

Assays:
[1] = Nuclear factor erythroid 2-related factor 2/antioxidant responsive element (Nrf2/ARE) small molecule agonists: qHTS cell viability counter screen in human keratinocytes (AID 1919968; active means well fitted curve in the direction sought with a large enough effect in the repeat runs; an effect the other way counts as inactive or inconclusive; further: nearly all actives have a fitted effect of over 55% in size; further: potency means the concentration at half of the fitted maximal effect)
In short: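 After a 5 h attachment period, ARE-reporter keratinocytes were dosed with compounds in DMSO and then cultured 23 h at 37 C. Cell viability came from CellTiter-Fluor signal read after a further 1 h.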

[2] = Nuclear factor erythroid 2-related factor 2/antioxidant responsive element (Nrf2/ARE) small molecule agonists: luciferase reporter gene qHTS assay in human keratinocytes (AID 1919969); further: nearly all actives have a fitted effect of over 35% in size; further: potency means the concentration at half of the fitted maximal effect
[3] = target: Gonadotropin-releasing hormone receptor (Homo sapiens) (UniProt P30968); test: Human gonadotropin-releasing hormone receptor (GnRHR) small molecule agonists, calcium flux assay in GnRHR-HEK293 cells (AID 1920063); further: nearly all actives have a fitted effect of over 35% in size
In short: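 We seeded human GnRHR-expressing HEK293 cells for 18 hours, loaded them with calcium dye for an hour at 37 C, added test compounds, and recorded fluorescence intensity kinetically for three minutes.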

[4] = target: KiSS-1 receptor (Homo sapiens) (UniProt Q969F8); test: Human kisspeptin (KISS1R) small molecule agonists, calcium flux assay in KISS1R-HEK293 cells (AID 1920064; active means well fitted curve in the direction sought with a large enough effect in the repeat runs; an effect the other way counts as inactive or inconclusive)
In short: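 Kinetic calcium assay, 1 s sampling over 3 min at Ex/Em 480/540, in HEK293 cells engineered with human KISS1R; compounds delivered in DMSO after 1 h dye loading.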

[5] = G protein-coupled receptor (GPCR) small molecule agonists, calcium flux assay: HEK293 wild type cell line counter screen (AID 1920065)
In short: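 Calcium-sensitive dye, loaded 1 h at 37 C into cells cultured 18 h, reports compound-evoked calcium release as fluorescence (Ex/Em 480/540), measured over 3 min. Agonist mode; 15-point titrations, triplicate.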

[6] = p53 small molecule agonists, cell-based qHTS assay with rat liver microsomes (AID 1963578)
In short: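 Agonist mode in p53RE-bla reporter cells, with compounds co-incubated 16 h at 37 C alongside 0.5 mg/mL rat liver microsomes and 0.5 mg/mL NADPH (final), followed by a 2 h LiveBLAzer detection step.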

[7] = p53 small molecule agonists, cell-based qHTS assay with rat liver microsomes: qHTS cell viability counter screen (AID 1963580); further: nearly all actives have a fitted effect of over 45% in size
In short: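 HCT-116 p53RE-bla, 4,000 cells/well, 5 h pre-incubation; cpd + rat liver microsomes 0.5 mg/mL + NADPH 0.5 mg/mL (final); 16 h, 37 C; CellTiter-Glo, 30 min RT; luminescence.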

[8] = p53 small molecule agonists, cell-based qHTS assay (AID 1963582; active means well fitted activation curve with a large enough effect in the signal ratio in the repeat runs, not every such curve was filed as active; the % refers to the signal ratio; further: potency means the concentration at half of the fitted maximal effect)
In short: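 In this cell-based concentration-response screen, a p53 response element drives beta-lactamase; cells received DMSO-borne compounds after 5 h culture and were incubated a further 16 h before FRET substrate development.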

[9] = target: 5-hydroxytryptamine receptor 2A (Homo sapiens) (UniProt P28223); test: 5-hydroxytryptamine receptor 2A (HTR2A) small molecule agonists, cell-based qHTS assay (AID 1963587); further: nearly all actives have a fitted effect of over 30% in size
In short: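 Kinetic calcium-flux fluorescence (2 min, 1 sec intervals) after compound addition in agonist mode. HTR2A-CHO cells were cultured 18 h, then dye-loaded 1 h at 37 C.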

[10] = target: Muscarinic acetylcholine receptor M1 (Homo sapiens) (UniProt P11229); test: Cholinergic receptor muscarinic 1 (CHRM1) small molecule antagonists, cell-based qHTS assay (AID 1963588); further: nearly all actives have a fitted effect of over 40% in size
In short: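 CHRM1-CHO calcium-flux assay, antagonist mode. Cells were seeded 18 h, dye-loaded 1 h at 37 C and given compound for 5 min at RT, then acetylcholine was added at 50nM. FDSS fluorescence was read 3 min; 15 concentrations, three runs.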

[11] = target: Muscarinic acetylcholine receptor M1 (Homo sapiens) (UniProt P11229); test: Cholinergic receptor muscarinic 1 (CHRM1) small molecule agonists, cell-based qHTS assay (AID 1963589); further: nearly all actives have a fitted effect of over 35% in size; further: potency means the concentration at half of the fitted maximal effect
In short: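 Measures agonist-induced intracellular calcium rise. Stable human CHRM1 CHO line, 1 h dye load at 37 C, compounds from DMSO, kinetic fluorescence read.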

[12] = cAMP Responsive Elements (CRE) small molecule agonists, cell-based qHTS assay (AID 1963590); further: potency means the concentration at half of the fitted maximal effect
In short: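 A CRE-responsive beta-lactamase reporter in HEK 293T cells was used. Treatment ran 3 h at 37 C; detection used LiveBLAzer B/G FRET substrate for 2 h at room temperature.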

[13] = target: Beta-2 adrenergic receptor (Homo sapiens) (UniProt P07550); test: Adrenergic beta2 receptor (ADRB2) small molecule antagonists, cell-based qHTS assay (AID 1963592); further: nearly all actives have a fitted effect of over 50% in size; further: potency means the concentration at half of the fitted maximal effect
In short: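 Cells (CHO, stable ADRB2 overexpression) incubated 18-20hr at 37C; compounds added from DMSO; agonist mix (1nM isoproterenol, 100uM IBMX, 25uM Ro-20-1724) added; 0.5hr RT; d2-cAMP and anti-cAMP-cryptate added; 1hr RT; 665/615 nm read.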

[14] = target: Beta-2 adrenergic receptor (Homo sapiens) (UniProt P07550); test: Adrenergic beta2 receptor (ADRB2) small molecule agonists, cell-based qHTS assay (AID 1963593);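 further: CHO cells stably overexpressing human ADRB2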
In short: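 CHO cells stably over-expressing ADRB2 were plated overnight at 37C, then dosed with compounds plus a stimulation mix containing 100uM IBMX and 25uM Ro-20-1724 for 0.5hr at room temperature. cAMP was measured by HTRF competition, 1hr.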

[15] = target: D(2) dopamine receptor (Homo sapiens) (UniProt P14416); test: Dopamine D2 receptor (DRD2) small molecule agonists, cell-based qHTS assay (AID 1963594); further: nearly all actives have a fitted effect of over 35% in size
In short: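 cAMP accumulation in DRD2-HEK293 cells measured by HTRF after 1 h detection; compounds added 10 min before NKH477 (200nM […]) forskolin-analogue stimulation, 30 min at room temperature, with Ro20-1724 present at 0.1 mM final.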

[16] = target: D(2) dopamine receptor (Homo sapiens) (UniProt P14416); test: Dopamine D2 receptor (DRD2) small molecule antagonists, cell-based qHTS assay (AID 1963595; active means well fitted inhibition curve with a large enough effect in the signal ratio in the repeat runs, with a control signal flat; the % refers to the signal ratio; further: potency means the concentration at half of the fitted maximal effect)
In short: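 HEK293 cells stably expressing DRD2, preincubated with 0.1 mM Ro20-1724 and compounds 10 min, were stimulated with 200 nM NKH477 plus 12 nM quinpirole for 30 min at room temperature; cAMP measured by HTRF (665/620 nm).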

[17] = p53 small molecule agonists, cell-based qHTS assay with human liver microsomes: qHTS cell viability counter screen (AID 1963579); further: nearly all actives have a fitted effect of over 45% in size
In short: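 Metabolically activated exposure: compounds, human liver microsomes and NADPH (0.5 mg/mL final apiece) were added to p53RE-bla cells seeded 5 h earlier, left 16 h at 37 C, and then assessed for viability by CellTiter-Glo luminescence.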

[18] = p53 small molecule agonists, cell-based qHTS assay: qHTS cell viability counter screen (AID 1963581); further: nearly all actives have a fitted effect of over 45% in size
In short: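 Following 5 h attachment, HCT-116 p53RE-bla cells took up compound for 16 h at 37 C; the reporter was read with B/G FRET substrate (2 h RT), and viability then via CellTiter-Glo ATP luminescence.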

[19] = cAMP Responsive Elements (CRE) small molecule antagonists, cell-based qHTS assay (AID 1963591; active means well fitted inhibition curve with a large enough effect in the signal ratio in the repeat runs, not every such curve was filed as active; the % refers to the signal ratio)
In short: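 HEK293T cells carrying a CRE-driven beta-lactamase reporter receive compound and NKH477 (0.25 uM final) for 3 h. Fluorescence from LiveBLAzer B/G FRET substrate is read after 2 h at room temperature.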

[20] = target: 5-hydroxytryptamine receptor 2A (Homo sapiens) (UniProt P28223); test: 5-hydroxytryptamine receptor 2A (HTR2A) small molecule antagonists, cell-based qHTS assay (AID 1963586); further: nearly all actives have a fitted effect of over 45% in size
In short: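 Antagonist-mode intracellular calcium assay: DOI (4 nM) added after 5 min compound pre-incubation at room temperature to dye-loaded HTR2A-CHO cells. Fluorescence followed for 3 min, sampled every second.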

Sequence of Muscarinic acetylcholine receptor M1 (Homo sapiens) (P11229 whole entry, looked up): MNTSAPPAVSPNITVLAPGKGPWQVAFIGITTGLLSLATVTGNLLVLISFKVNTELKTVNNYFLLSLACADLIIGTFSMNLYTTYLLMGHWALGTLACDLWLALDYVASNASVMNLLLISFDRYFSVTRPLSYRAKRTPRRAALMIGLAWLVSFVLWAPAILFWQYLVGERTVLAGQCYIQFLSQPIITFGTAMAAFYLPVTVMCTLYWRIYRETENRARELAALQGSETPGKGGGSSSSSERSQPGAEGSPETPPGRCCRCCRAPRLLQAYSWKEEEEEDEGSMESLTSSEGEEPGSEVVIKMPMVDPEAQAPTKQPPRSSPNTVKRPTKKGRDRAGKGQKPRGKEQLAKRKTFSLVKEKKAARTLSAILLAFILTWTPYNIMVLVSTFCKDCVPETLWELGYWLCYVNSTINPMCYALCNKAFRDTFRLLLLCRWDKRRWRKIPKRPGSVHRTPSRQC
Sequence of KiSS-1 receptor (Homo sapiens) (Q969F8 whole entry, looked up): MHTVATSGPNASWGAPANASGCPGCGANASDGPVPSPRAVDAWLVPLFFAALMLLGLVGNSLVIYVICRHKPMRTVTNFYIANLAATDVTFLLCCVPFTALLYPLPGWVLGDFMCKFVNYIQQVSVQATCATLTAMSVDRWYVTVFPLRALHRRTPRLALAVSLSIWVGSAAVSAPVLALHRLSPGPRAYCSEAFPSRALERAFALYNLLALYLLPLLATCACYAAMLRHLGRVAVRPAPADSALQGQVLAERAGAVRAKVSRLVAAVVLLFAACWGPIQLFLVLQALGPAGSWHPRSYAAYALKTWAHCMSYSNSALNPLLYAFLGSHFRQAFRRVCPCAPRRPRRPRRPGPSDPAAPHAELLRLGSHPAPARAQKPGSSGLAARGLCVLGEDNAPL
Sequence of D(2) dopamine receptor (Homo sapiens) (P14416 whole entry, looked up): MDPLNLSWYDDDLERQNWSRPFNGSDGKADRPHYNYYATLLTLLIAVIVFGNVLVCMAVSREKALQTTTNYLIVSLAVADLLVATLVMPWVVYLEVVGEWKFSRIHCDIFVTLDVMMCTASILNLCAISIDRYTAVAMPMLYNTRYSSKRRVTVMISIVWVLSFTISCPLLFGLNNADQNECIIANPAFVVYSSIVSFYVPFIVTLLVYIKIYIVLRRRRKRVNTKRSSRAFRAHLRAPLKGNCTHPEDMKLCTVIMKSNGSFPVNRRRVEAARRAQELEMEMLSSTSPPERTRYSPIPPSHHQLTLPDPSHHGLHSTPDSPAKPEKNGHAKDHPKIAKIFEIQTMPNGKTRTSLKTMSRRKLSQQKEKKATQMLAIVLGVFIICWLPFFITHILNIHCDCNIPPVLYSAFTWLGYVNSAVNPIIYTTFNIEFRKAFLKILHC
Sequence of Beta-2 adrenergic receptor (Homo sapiens) (P07550 whole entry, looked up): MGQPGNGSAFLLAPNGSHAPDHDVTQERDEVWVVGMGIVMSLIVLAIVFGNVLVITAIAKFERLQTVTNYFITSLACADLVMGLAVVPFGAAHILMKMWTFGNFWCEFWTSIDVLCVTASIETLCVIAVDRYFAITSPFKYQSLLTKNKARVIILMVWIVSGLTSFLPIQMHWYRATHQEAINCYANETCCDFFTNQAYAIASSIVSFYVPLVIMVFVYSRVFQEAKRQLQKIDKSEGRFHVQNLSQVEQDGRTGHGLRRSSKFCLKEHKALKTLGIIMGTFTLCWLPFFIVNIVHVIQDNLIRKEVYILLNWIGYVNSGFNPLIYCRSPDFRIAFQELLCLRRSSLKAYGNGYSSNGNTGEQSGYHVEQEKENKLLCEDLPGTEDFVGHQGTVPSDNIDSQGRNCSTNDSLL
Sequence of Gonadotropin-releasing hormone receptor (Homo sapiens) (P30968 whole entry, looked up): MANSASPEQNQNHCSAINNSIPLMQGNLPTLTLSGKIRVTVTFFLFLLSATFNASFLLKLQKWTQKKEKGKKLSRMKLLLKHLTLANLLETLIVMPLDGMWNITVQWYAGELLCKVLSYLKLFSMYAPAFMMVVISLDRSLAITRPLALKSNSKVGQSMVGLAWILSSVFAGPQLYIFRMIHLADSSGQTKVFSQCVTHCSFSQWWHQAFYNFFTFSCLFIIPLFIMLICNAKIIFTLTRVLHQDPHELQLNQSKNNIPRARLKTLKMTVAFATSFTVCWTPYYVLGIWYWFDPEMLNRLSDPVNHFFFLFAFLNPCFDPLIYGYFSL
Sequence of 5-hydroxytryptamine receptor 2A (Homo sapiens) (P28223 whole entry, looked up): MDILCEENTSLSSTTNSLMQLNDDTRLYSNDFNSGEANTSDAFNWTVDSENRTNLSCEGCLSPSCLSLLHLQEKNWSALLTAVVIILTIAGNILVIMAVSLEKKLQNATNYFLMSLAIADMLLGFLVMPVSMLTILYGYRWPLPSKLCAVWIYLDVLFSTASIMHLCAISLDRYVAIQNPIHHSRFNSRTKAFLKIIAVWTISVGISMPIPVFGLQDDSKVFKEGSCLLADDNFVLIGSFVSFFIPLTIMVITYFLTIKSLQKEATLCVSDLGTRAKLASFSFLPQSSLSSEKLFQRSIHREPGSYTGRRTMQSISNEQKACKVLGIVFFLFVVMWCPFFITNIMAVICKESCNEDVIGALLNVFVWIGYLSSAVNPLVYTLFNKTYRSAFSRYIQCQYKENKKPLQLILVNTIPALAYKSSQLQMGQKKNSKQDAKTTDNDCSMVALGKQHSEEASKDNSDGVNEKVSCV

Row | SMILES | Potency [1] | Potency [2] | Potency [3] | Potency [4] | Potency [5] | Potency [6] | Potency [7] | Potency [8] | Potency [9] | Potency [10] | Potency [11] | Potency [12] | Potency [13] | Potency [14] | Potency [15] | Potency [16] | Potency [17] | Potency [18] | Potency [19] | Potency [20]
1 | COc1cc(-c2ccc(=O)[nH]n2)ccc1OC(F)F | inactive | inactive | inactive | inactive | inactive | inactive | inactive | inactive | inactive | inactive | 0.0038 µM (active) | 13.3 µM (active) | inactive | inactive | inactive | inactive |  |  |  | 
2 | CCN(C)C(=O)Oc1cccc([C@H](C)N(C)C)c1 | inactive | inactive | inactive | inactive | inactive |  | inactive | inactive | inactive | inactive |  | inactive |  |  | inactive | inactive | inactive | inactive | inactive | 
3 | CCCCCCCCCCCCCBr | inactive | inactive | inactive | inactive | inactive |  | inactive |  | inactive | inactive | inactive | inactive | inactive | inactive | inactive |  | inactive | inactive | inactive | inactive
4 | C[C@H]1c2cccc(O)c2C(O)=C2C(=O)[C@]3(O)C(O)=C(C(N)=O)C(=O)[C@@H](N(C)C)[C@@H]3[C@@H](O)[C@@H]21 | inactive | inactive | inactive | inactive | inactive |  | inactive | inactive | inactive | inactive | inactive |  | inactive | inactive | inactive | inactive | inactive | inactive |  | inactive
5 | Cc1cc2c(cc1CC(=O)c1sccc1S(=O)(=O)Nc1onc(C)c1Cl)OCO2 | 4.22 µM (active) | inactive | inactive | inactive | inactive |  | inactive | inactive | inactive |  | inactive | inactive | inactive | inactive | inactive | inactive | inactive | inactive | inactive | inactive
6 | CCn1ccc(NS(=O)(=O)c2ccc(N)cc2)nc1=O | inactive | inactive | inactive | inactive | inactive | inactive | inactive | inactive | inactive |  | inactive | inactive | inactive |  |  | inactive |  | inactive | inactive | 
7 | Cc1ccccc1OCC(=O)O | inactive | inactive | inactive | inactive | inactive |  | inactive |  | inactive | inactive | inactive | inactive | inactive | inactive | inactive |  | inactive | inactive | inactive | inactive
8 | CC(=O)OC(C)OC(=O)C(C)c1ccc(-c2ccccc2)c(F)c1 (stereo not given) | inactive | inactive | inactive | inactive | inactive | inactive | inactive |  | inactive | inactive | inactive |  | inactive | inactive | inactive | inactive |  | inactive |  | inactive
9 | Nc1ncn([C@H]2C[C@H](O)[C@@H](CO)O2)c(=O)n1 | inactive | inactive | inactive | inactive | inactive |  | inactive |  | inactive | inactive | inactive | inactive | inactive | inactive | inactive |  | inactive | inactive | inactive | inactive
10 | CCCCCCOC(=O)CC(CC(=O)OCCCCCC)(OC(=O)CCC)C(=O)OCCCCCC | inactive | inactive | inactive | inactive | inactive |  | inactive |  | inactive | inactive | inactive | inactive | inactive | inactive |  |  | inactive | inactive | inactive | inactive
11 | CCCc1ccc(OCC(=O)N2CCN(C(=O)COc3ccc(CCC)cc3OC)CC2)c(OC)c1 | inactive | inactive | inactive | inactive | inactive | inactive | inactive | inactive | inactive | inactive | inactive | inactive |  |  | inactive | inactive |  | inactive | inactive | 
12 | Clc1ccc2cc3ccccc3cc2c1 | inactive | inactive | inactive | inactive | inactive |  | inactive | 40.7 µM (active) | inactive | inactive | inactive |  | inactive |  | inactive | inactive | inactive | inactive |  | inactive
13 | CC(C)OC(=O)CCC(=O)OC(C)C | inactive | inactive | inactive | inactive | inactive | inactive | inactive | inactive | inactive | inactive | inactive | inactive | inactive |  | inactive | inactive |  | inactive |  | inactive
14 | COc1ccccc1N1CCN(CC(O)COc2cccc3ccccc23)CC1 (stereo not given) | inactive | inactive | inactive | inactive | inactive | inactive | inactive | inactive | inactive | inactive | inactive | inactive | 2.11 µM (active) |  |  | 33.5 µM (active) |  | inactive |  | 
15 | O=C(O)CNC(=O)CNC(=O)CNC(=O)CSC(=O)c1ccccc1 | inactive | inactive | inactive | inactive | inactive |  | inactive |  | inactive | inactive | inactive | inactive | inactive | inactive | inactive |  | inactive | inactive | inactive | inactive
16 | Nc1nc(F)nc2c1ncn2[C@@H]1O[C@H](CO)[C@@H](O)[C@@H]1O | inactive | inactive | inactive | inactive | inactive | inactive |  |  |  |  |  | inactive | inactive | inactive |  | inactive | inactive | inactive | inactive | 
17 | Nc1nnc(-c2ccc([N+](=O)[O-])o2)o1 | inactive | 61.1 µM (active) | inactive | inactive | inactive |  | inactive | inactive | inactive | inactive |  | inactive | inactive | inactive | inactive |  | inactive | inactive | inactive | inactive
